Marburg entry inh = blocks Marburg virus binding to or entry into cells; Marburg virus pseudotyped entry inhibition, cell reporter; Potency, µM (titrated, usually from 37.8 µM), hits mostly inhibitors; 1.8% of 300,000 active; calls by dose curve; tested in HEK293 cells
Shiga inhibitor = Shiga toxin inhibition. Vero cells, Shiga toxin protein synthesis inhibition reporter. inhibition, % at 38.7 µM. 9.2% of 290,000 active; in the data active means inhibition mostly above about 28%, no sharp cut-off; inactive means mostly below about 43%
Cycloheximide cs = counter-screen hit for Shiga toxin inhibitors, cycloheximide | cell reporter, cycloheximide protein synthesis inhibition counterscreen | max response, % | 12% of 300,000 active | AID 2314; in the data active means max response mostly above about 13%, no sharp cut-off; inactive means mostly below about 14%; further: read at 38.3 µM for the half of the compounds with a filed dose
Lassa entry inh = blocks Lassa virus binding to or entry into cells | Lassa virus pseudotype entry inhibition, cell reporter | Potency, µM (doses to about 37.9 µM), most hits filed as inhibitors | 1.2% of 300,000 active; calls by dose curve; tested in HEK293 cells; further: nearly all actives have a fitted effect of over 50% in size
Each line names hits and unclear results; the compound was inactive in the other large screens. The list is not random: actives were taken first. Their share in the collection is about 12%.

COc1ccc(C2CC2C(=O)c2ccccn2)cc1 (stereo not given)	Cycloheximide cs 41.1, Lassa entry inh inconclusive
Cc1ccc(NC(=O)CSc2ccccc2NC(=O)c2ccccc2)cc1Cl	Marburg entry inh inconclusive, Cycloheximide cs 33.8
CCCNC(=O)c1c(O)c2cccc3c2n(c1=O)CCC3	none
CCOc1ccc(Nc2nc(N)nc(CN3CCN(c4ccccc4F)CC3)n2)cc1	Marburg entry inh inconclusive, Lassa entry inh inconclusive
Cc1ccnc(NC(=O)c2cccc(NC(=O)c3ccc(Cl)c(Cl)c3)c2)c1	Marburg entry inh inconclusive (no result: Shiga inhibitor, Cycloheximide cs)
COc1cccc(C2=NOC(C(=O)N3CCN(C(=O)c4ccco4)CC3)C2)c1 (stereo not given)	none
COc1ccc2occ(C(=O)c3ccccc3)c2c1	Shiga inhibitor 66, Cycloheximide cs 38, Lassa entry inh inconclusive
O=C(Nc1cccc(C(F)(F)F)c1)c1cc2nc(-c3ccc4c(c3)OCO4)cc(C(F)(F)F)n2n1	none (no result: Shiga inhibitor, Cycloheximide cs)
COc1ccc(C(=O)/C=C/NCc2ccc(F)cc2)cc1OC	Lassa entry inh inconclusive
COc1ccc(Br)cc1C(=O)Nc1ccc(N2CCCC2)cc1	Marburg entry inh inconclusive
CN(C)S(=O)(=O)Nc1ccc2c(c1)Cc1ccccc1-2	Shiga inhibitor 107, Cycloheximide cs 29, Lassa entry inh inconclusive
CC(C)(C)c1ccc(C2=NC(=O)C(CC(=O)O)S2)cc1 (stereo not given)	Cycloheximide cs 13
O=C(CCCc1cccs1)Nc1nc(-c2ccc(F)cc2)cs1	Marburg entry inh inconclusive, Lassa entry inh inconclusive
Cc1ccc(NC(=O)CN(C)S(=O)(=O)c2ccc(Br)s2)cc1F	Shiga inhibitor 43.9, Cycloheximide cs 20.7
Cc1ccc(S(=O)(=O)NCC(c2cccnc2)N2CCc3ccccc32)cc1 (stereo not given)	none (no result: Marburg entry inh, Lassa entry inh)
O=C(NC(=S)NCc1nc2ccccc2[nH]1)c1ccccc1F	Marburg entry inh inconclusive, Shiga inhibitor 104.8, Cycloheximide cs 44.7, Lassa entry inh inconclusive
COc1ccc(C(C(=O)NCC2CCCO2)N(C(=O)c2snc(C(N)=O)c2N)c2ccc(C)cc2)cc1OC (stereo not given)	none (no result: Lassa entry inh)
Cc1cccc(C(=O)Oc2ccccc2/C=N/Nc2ccc([N+](=O)[O-])cc2)c1	none
COc1cc2c(OC(C)=O)c3c(c(-c4ccc5c(c4)OCO5)c2cc1OC)C(=O)OC3	none (no result: Marburg entry inh, Lassa entry inh)
COc1cc2c(cc1NC(=S)Nc1cccc3ccccc13)oc1ccccc12	Shiga inhibitor 103.0, Cycloheximide cs 34.9
CCc1ccc(C(=O)CSc2nc3ccccc3c(=O)[nH]2)cc1	Cycloheximide cs 14
CS(=O)(=O)c1cnc(-c2ccccc2)nc1Sc1ccc(F)cc1	Marburg entry inh inconclusive
OCCN1CCN(CCCN2c3ccccc3Sc3ccc(C(F)(F)F)cc32)CC1	Marburg entry inh 13µM, Lassa entry inh 7.3µM
Cc1ccc(N=C2CCCCCN2C)c(C#N)c1	none
COCC(C)n1c(COc2ccccc2F)nnc1SCC(=O)Nc1oc(C)c2c(C)n[nH]c(=O)c12 (stereo not given)	none (no result: Shiga inhibitor, Cycloheximide cs)
CCOc1ccc(-c2nc(CSc3nnc(N)s3)cs2)cc1	Shiga inhibitor 117.2, Cycloheximide cs 30.8
Cc1ccc(-c2ccc(=O)n(CCC(=O)N3CCC4(CC3)OCCO4)n2)cc1	Shiga inhibitor 138, Cycloheximide cs 46 (no result: Marburg entry inh, Lassa entry inh)
COc1ccc(-c2cc(-c3ccccc3O)[nH]n2)cc1	Marburg entry inh inconclusive, Shiga inhibitor 71, Cycloheximide cs 55, Lassa entry inh inconclusive
Cc1ccc(-n2ncc(Cl)c2C(=O)NC2CC2)cc1	Marburg entry inh inconclusive, Shiga inhibitor 93, Cycloheximide cs 49
COc1ccc(C(=O)NC(=O)Nc2ncccc2C)cc1	Marburg entry inh inconclusive, Shiga inhibitor 88, Cycloheximide cs 40, Lassa entry inh inconclusive
COc1ccc([C@@H]2[C@@H]3C(=O)N(C(C)(C)C)C(=O)[C@@H]3[C@]3(Cc4ccc(Cl)cc4)C(=O)N(c4cccc(C)c4)C(=O)N23)cc1	none (no result: Marburg entry inh, Lassa entry inh)
O=C(NC(=S)Nc1ccc(N2CCCC2)cc1)c1ccccc1[N+](=O)[O-]	Shiga inhibitor 39.9
CCC(NC(=O)c1ccc(C#CC2(O)CCCCC2)cc1)C(=O)O (stereo not given)	Marburg entry inh inconclusive
CCOc1cc(/C=N\Nc2ncc(F)c(N3CCOCC3)n2)ccc1Oc1nc(Cl)ncc1F	Marburg entry inh inconclusive, Shiga inhibitor 100, Cycloheximide cs 42, Lassa entry inh inconclusive
CC(=O)Oc1cccc(/C=C2\C=C(c3ccc(C)cc3)OC2=O)c1	Cycloheximide cs 17
CN(C)C(CNS(=O)(=O)c1ccc(Cl)cc1F)c1ccco1 (stereo not given)	none (no result: Shiga inhibitor, Cycloheximide cs)
Cc1nc2ccccn2c1C(=O)N/N=C/c1cc(C)n(-c2ccc(Br)cc2)c1C	Marburg entry inh inconclusive, Cycloheximide cs 16
O=C(N/N=C/c1ccc[nH]1)c1ccccc1[N+](=O)[O-]	Lassa entry inh inconclusive
Cc1ccc(S(=O)(=O)N2CCC(C(N)=O)CC2)cc1[N+](=O)[O-]	none
Cc1cccc(C)c1-n1c(SCC(=O)NCc2ccco2)nc2ccccc2c1=O	none
COC(=O)c1ccc(C(=O)NC(=S)Nc2nc3c(s2)CC(C)CC3)cc1 (stereo not given)	Marburg entry inh inconclusive, Cycloheximide cs 27
CC(=O)Nc1cccc(OCC(=O)Nc2ccccc2)c1	Shiga inhibitor 114.5, Cycloheximide cs 46.8
O=C(NC1CCN(C(=O)C2CCCCC2)CC1)c1ccccc1	none
Cc1ccc(C)c(NC(=O)CN(C)S(=O)(=O)c2cccc3nsnc23)c1	none (no result: Shiga inhibitor, Cycloheximide cs)
CC(=O)C1CCCN(C(=O)c2ccc3oc(CCc4ccccc4)nc3c2)C1 (stereo not given)	Shiga inhibitor 89, Cycloheximide cs 36 (no result: Marburg entry inh, Lassa entry inh)
O=C(Nc1nnc(-c2ccccc2)o1)C1CCCCC1	none (no result: Marburg entry inh, Lassa entry inh)
CC(C)N(Cc1nc(-c2ccc(Cl)cc2)no1)C(=O)c1ccco1	none (no result: Shiga inhibitor, Cycloheximide cs)
CCN(CC)CCCOC(=O)C(OC(C)C)(c1ccccc1)c1ccccc1	Marburg entry inh 11.6µM, Lassa entry inh 16.4µM
CC(C)CC(c1nnnn1Cc1cccs1)N1CCN(c2nc3ccccc3s2)CC1 (stereo not given)	Marburg entry inh inconclusive, Cycloheximide cs 20.0, Lassa entry inh inconclusive
CCOc1ccccc1CNC(=O)c1nn(CC)cc1[N+](=O)[O-]	none
COc1ccc(-n2c(C)cc(C(=O)CN3CCC(C)CC3)c2C)cc1	Cycloheximide cs 37 (no result: Marburg entry inh, Lassa entry inh)
COc1cccc(NC(=O)Cn2c(=O)n(CCc3ccc(OC)c(OC)c3)c(=O)c3ccccc32)c1	Marburg entry inh inconclusive (no result: Shiga inhibitor, Cycloheximide cs)
C=CCNCCOCCOc1ccc(C)cc1Br	Marburg entry inh inconclusive, Cycloheximide cs 28, Lassa entry inh inconclusive
O=C(NCCNC(=O)Nc1ccc(Cl)cc1)Nc1ccc(Cl)cc1	none (no result: Shiga inhibitor, Cycloheximide cs)
CCN(C(=O)c1ccco1)c1nnc(-c2ccc(OC)cc2)s1	Marburg entry inh inconclusive, Shiga inhibitor active, Cycloheximide cs 30, Lassa entry inh inconclusive
Cc1csc(NS(=O)(=O)c2ccc(Cl)cc2)n1	none (no result: Marburg entry inh, Lassa entry inh)
O=S1(=O)N=C(N2CCOCC2)c2ccccc21	Marburg entry inh inconclusive
C[C@@H]1CNCCN1S(=O)(=O)c1cccc2cnccc12	none (no result: Shiga inhibitor, Cycloheximide cs, Lassa entry inh)
Cn1c(=O)cc(OCCCC(=O)N2CCC3(CC2)OCCO3)c2ccccc21	none
CCOc1nc(Nc2ccccc2F)nc(OCC)n1	Cycloheximide cs 20 (no result: Marburg entry inh, Lassa entry inh)
CCOC(=O)c1sc(NC(=O)CN2CCCC2)c(C(=O)OCC)c1C	none
COc1ccc(NC(=S)NCc2ccc(Cl)cc2)c(OC)c1	Cycloheximide cs 15 (no result: Marburg entry inh, Shiga inhibitor, Lassa entry inh)
CCCN1CCC(=O)N([C@H](CSc2ccc(OC)cc2)Cc2ccccc2)CC1	none (no result: Marburg entry inh, Lassa entry inh)

Source: PubChem (National Center for Advancing Translational Sciences (NCATS))
